These results are taken from ChEMBL document CHEMBL3988442, “University of Dundee, Small-Polar-MMV Screening Library” (2021).

In the first assay the target is T1, Proteasome subunit beta (Trypanosoma cruzi) (UniProt O96673).
T1 sequence (whole entry): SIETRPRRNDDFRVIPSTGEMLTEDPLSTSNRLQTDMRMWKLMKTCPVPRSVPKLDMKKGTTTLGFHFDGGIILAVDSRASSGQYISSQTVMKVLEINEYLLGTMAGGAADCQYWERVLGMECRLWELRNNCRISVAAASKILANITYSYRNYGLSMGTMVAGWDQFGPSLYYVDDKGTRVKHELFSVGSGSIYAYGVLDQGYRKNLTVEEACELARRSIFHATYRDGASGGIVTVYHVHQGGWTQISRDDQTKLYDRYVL
Briefly: Trypanosoma cruzi proteasome chymotrypsin-like activity (TcProtChymo) assay. In kind it is functional. Further details: scale not given: in the data most compounds retested in dose-response had high values. The conditions noted are these: 9.37 µM.
As for `O=C(c1cnccn1)N1CCN(Cc2ccncc2)c2ncccc2C1`, the Percent Effect worked out at 2.73%.
The same measure, in the same setting: under `CS(=O)(=O)N1CCCCCC1C1CCN(c2ncccn2)CC1` (stereo not drawn) stands 2.17%; under `Cc1noc([C@@H]2CC[C@@H]3[C@@H](CCN3S(=O)(=O)c3cccnc3)O2)n1`, 9.89%; under `COc1ccc(-c2noc(C(=O)NCCN3CCCCC3)n2)cc1OC`, 1.85%.
The same measure, in the same setting: under `CNC(=O)[C@H]1C[C@H]2OCC[C@H]2N(Cc2ccc(C)o2)C1` stands 9.57%.
On to `N#Cc1ccc(F)c(CN2CCCC2Cn2cccn2)c1` (stereo not drawn), for which the Percent Effect was -0.359%.
The same measure, in the same setting: the value for `CC(C)CN1CCC(c2nc3c([nH]2)CC(C)(C)CNC3=O)C1` (stereo not drawn) was 10.5%; that for `CSc1cc2c(cc1NC(=O)NCC(C)(C)C(N)=O)OCCO2` was 12.8%.
Same read-out and setting: under `CC(C)C1CN(C(=O)c2ccc(C(N)=O)cc2)CCS1` (stereo not drawn) stands 6.49%; under `Cc1ccc(-c2cc(CNC(=O)N3CCOC(C)C3)on2)cc1` (stereo not drawn), 7.54%; under `Cn1cc(N2CC3(CCN(Cc4cccs4)CC3)OCC2=O)cn1`, 3.68%.
Same read-out and setting: under `CCc1noc(C2CCN(C(=O)CCn3nc(C)cc3C)CC2)n1` stands 14.8%; under `NC(=O)COc1cccc(C(=O)N2CCCC(n3ccnc3)C2)c1` (stereo not drawn), -4.67%.
`CCCc1cc(C(=O)N(C)Cc2cccc3ncccc23)n(C)n1`: the Percent Effect was 14.6%.
Regarding `CCOCC1CN(Cc2ccoc2)Cc2nn(CC3CC3)cc21` (stereo not drawn), the Percent Effect was 3.3%.
The same measure, in the same setting: the value for `Cn1nc(C2CCCN(Cc3ccsc3)C2)c2nccnc21` (stereo not drawn) was 4.68%; that for `CCS(=O)(=O)N1CCOC2(CCCN(c3ccc(C)nn3)C2)C1` (stereo not drawn) was 6.67%; that for `CCN(CCC(F)(F)F)C(=O)Nc1cccc(N2CCOCC2)c1` was 5.52%.
Still for that read-out and setting: under `Cc1nn(C)cc1CN1CCC(C2Nc3ccccc3S(=O)(=O)N2)CC1` (stereo not drawn) stands 7.49%; under `COCCCNC(=O)CN1CCCC1c1c(C)nn(C)c1Cl` (stereo not drawn), 7.38%.
The same measure, in the same setting: the value for `Cc1ccccc1CN1CCN(CC(=O)Nc2cccnc2)CC1` was 11.1%; that for `CS(=O)(=O)N1CCOCC2(CN(Cc3ccsc3)CCO2)C1` (stereo not drawn) was 8.82%; that for `c1cncc(COCc2nnc3n2CCN(Cc2ccoc2)C3)c1` was 21%.
`CCN1C(=O)CCC12CCCN(Cc1nccs1)CC2` (stereo not drawn): the Percent Effect worked out at 8.37%.
Same read-out and setting: under `O=C(Nc1cnn(CCN2CCOCC2)c1)c1cc(F)ccc1F` stands -3.17%.
Still for that read-out and setting: under `O=C(N[C@@H]1CN(Cc2ccc3c(c2)OCO3)[C@@H]2CCCO[C@@H]21)C1CC1` stands 13.2%.
The same measure, in the same setting: under `Cc1noc(Cl)c1CCC(=O)N1CCC(CC(N)=O)CC1` stands 13.6%; under `c1ncn(CC2CCCCN2Cc2noc(C3CC3)n2)n1` (stereo not drawn), 16.4%.
Turning to `Cc1ccc(CNS(=O)(=O)CC2=NC(=O)n3cccc3C2=O)cc1`, the Percent Effect was found to be 7.21%.
Turning to `Cn1cc(CN2CCn3cc(CNC(=O)C4CCC4)nc3C2)cn1`, the Percent Effect was 7.69%.
In the case of `CCNC(c1cccnc1)c1cc(C)cc(C)c1` (stereo not drawn), the Percent Effect is 5.83%.
Turning to `Cc1nc(N2CC[C@@H](NC(=O)c3cnccn3)[C@H](O)C2)c2ccsc2n1`, the Percent Effect amounted to 2.41%.
Same read-out and setting: under `CC(C)C(C(=O)N1CCN(Cc2ccncc2)CC1)n1cncn1` (stereo not drawn) stands 3.83%; under `CC1c2ncc(Cn3cncn3)n2CCN1C(=O)C1CCOCC1` (stereo not drawn), 5.13%.
Take `Cc1cnn(CCNCC(O)COc2ccc(C#N)cc2)c1` (stereo not drawn): the Percent Effect worked out at 8.44%.
On the same count and under the same terms, the value for `O=C(CCc1nccs1)N1CCN(c2cccnn2)CC1` was -0.404%; that for `CC(O)CN(CC(=O)NC(=O)NCC(F)(F)F)c1ccccc1` (stereo not drawn) was 7.36%; that for `Cn1nccc1C(=O)N1CCOC(Cc2cccc(C(F)(F)F)c2)C1` (stereo not drawn) was 4.18%.
In the case of `COC(=O)C(C)(C)NC(=O)C1CC(=O)N(C)C1` (stereo not drawn), the Percent Effect is 3.17%.

The next assay is filed under the species Homo sapiens. Put plainly: To identify inhibition of the IFN signalling (Jak-Stat) pathway via expression of an eGFP reporter gene under the control of an IFN-stimulated response element (ISRE) containing MxA promoter. In kind it is functional. Further details: scale not given: direction of the effect not stated beside the values. The conditions noted are these: 30 µM. A general note: Reporter assays use an easily measured gene product as a stand-in for the process of interest.
As to `O=C(c1cnccn1)N1CCN(Cc2ccncc2)c2ncccc2C1`, the Percent Effect is -10.5%.
As to `CS(=O)(=O)N1CCCCCC1C1CCN(c2ncccn2)CC1` (stereo not drawn), the Percent Effect came to 24.7%.
Still for that read-out and setting: the value for `Cc1noc([C@@H]2CC[C@@H]3[C@@H](CCN3S(=O)(=O)c3cccnc3)O2)n1` was 3.62%.
As for `COc1ccc(-c2noc(C(=O)NCCN3CCCCC3)n2)cc1OC`, the Percent Effect was 6.7%.
Still for that read-out and setting: under `CNC(=O)[C@H]1C[C@H]2OCC[C@H]2N(Cc2ccc(C)o2)C1` stands 7.69%; under `N#Cc1ccc(F)c(CN2CCCC2Cn2cccn2)c1` (stereo not drawn), 4.22%; under `CC(C)CN1CCC(c2nc3c([nH]2)CC(C)(C)CNC3=O)C1` (stereo not drawn), 19.8%.
On to `CSc1cc2c(cc1NC(=O)NCC(C)(C)C(N)=O)OCCO2`, for which the Percent Effect was -6.09%.
Same read-out and setting: the value for `CC(C)C1CN(C(=O)c2ccc(C(N)=O)cc2)CCS1` (stereo not drawn) was 6.03%.
Take `Cc1ccc(-c2cc(CNC(=O)N3CCOC(C)C3)on2)cc1` (stereo not drawn): the Percent Effect worked out at 20.6%.
The same measure, in the same setting: under `Cn1cc(N2CC3(CCN(Cc4cccs4)CC3)OCC2=O)cn1` stands 2.59%; under `CCc1noc(C2CCN(C(=O)CCn3nc(C)cc3C)CC2)n1`, -6.48%.
The same measure, in the same setting: under `NC(=O)COc1cccc(C(=O)N2CCCC(n3ccnc3)C2)c1` (stereo not drawn) stands -2.06%; under `CCCc1cc(C(=O)N(C)Cc2cccc3ncccc23)n(C)n1`, 36.1%; under `CCOCC1CN(Cc2ccoc2)Cc2nn(CC3CC3)cc21` (stereo not drawn), 5.53%.
The same measure, in the same setting: the value for `Cn1nc(C2CCCN(Cc3ccsc3)C2)c2nccnc21` (stereo not drawn) was 3.34%.
With `CCS(=O)(=O)N1CCOC2(CCCN(c3ccc(C)nn3)C2)C1` (stereo not drawn), the Percent Effect is -5.88%.
On the same count and under the same terms, under `CCN(CCC(F)(F)F)C(=O)Nc1cccc(N2CCOCC2)c1` stands 16.4%; under `Cc1nn(C)cc1CN1CCC(C2Nc3ccccc3S(=O)(=O)N2)CC1` (stereo not drawn), -1.1%.
On the same count and under the same terms, under `COCCCNC(=O)CN1CCCC1c1c(C)nn(C)c1Cl` (stereo not drawn) stands -0.237%; under `Cc1ccccc1CN1CCN(CC(=O)Nc2cccnc2)CC1`, 12.5%; under `CS(=O)(=O)N1CCOCC2(CN(Cc3ccsc3)CCO2)C1` (stereo not drawn), 10.5%.
Same read-out and setting: the value for `c1cncc(COCc2nnc3n2CCN(Cc2ccoc2)C3)c1` was 8.47%.
Turning to `CCN1C(=O)CCC12CCCN(Cc1nccs1)CC2` (stereo not drawn), the Percent Effect was 9.53%.
The same measure, in the same setting: the value for `O=C(Nc1cnn(CCN2CCOCC2)c1)c1cc(F)ccc1F` was -12.4%.
The same measure, in the same setting: the value for `O=C(N[C@@H]1CN(Cc2ccc3c(c2)OCO3)[C@@H]2CCCO[C@@H]21)C1CC1` was 4.07%.
On the same count and under the same terms, the value for `Cc1noc(Cl)c1CCC(=O)N1CCC(CC(N)=O)CC1` was 10.4%; that for `c1ncn(CC2CCCCN2Cc2noc(C3CC3)n2)n1` (stereo not drawn) was 6.6%; that for `Cc1ccc(CNS(=O)(=O)CC2=NC(=O)n3cccc3C2=O)cc1` was -19.8%.
As to `Cn1cc(CN2CCn3cc(CNC(=O)C4CCC4)nc3C2)cn1`, the Percent Effect was 0.15%.
Still for that read-out and setting: under `CCNC(c1cccnc1)c1cc(C)cc(C)c1` (stereo not drawn) stands -28.2%.
Same read-out and setting: the value for `Cc1nc(N2CC[C@@H](NC(=O)c3cnccn3)[C@H](O)C2)c2ccsc2n1` was 46.9%.
Same read-out and setting: under `CC(C)C(C(=O)N1CCN(Cc2ccncc2)CC1)n1cncn1` (stereo not drawn) stands -1.24%.
Turning to `CC1c2ncc(Cn3cncn3)n2CCN1C(=O)C1CCOCC1` (stereo not drawn), the Percent Effect is -14.3%.
For the compound `Cc1cnn(CCNCC(O)COc2ccc(C#N)cc2)c1` (stereo not drawn), the Percent Effect is -3.4%.
Turning to `O=C(CCc1nccs1)N1CCN(c2cccnn2)CC1`, the Percent Effect was 13.5%.
As to `CC(O)CN(CC(=O)NC(=O)NCC(F)(F)F)c1ccccc1` (stereo not drawn), the Percent Effect was 17.3%.
The same measure, in the same setting: under `Cn1nccc1C(=O)N1CCOC(Cc2cccc(C(F)(F)F)c2)C1` (stereo not drawn) stands 12.7%; under `COC(=O)C(C)(C)NC(=O)C1CC(=O)N(C)C1` (stereo not drawn), -3.68%.
